Measurements from PubChem BioAssay (EPA / NIEHS).
Where “and” joins values, the source holds several entries; their conditions need not be identical. Equal entries are not always repeated. Calls of active or inactive are those of the source. Rule for the calls: active = hit-call score of the fitted dose curve at least 0.9, where 1 is the maximum; inactive = score below 0.9.

Each compound was assayed on Paternally Expressed 10 (PEG10), PEG10 (gene 23089) (assay: LTEA_HepaRG_PEG10: Life Technologies and Expression Analysis (LTEA) Assay for Paternally Expressed 10 (PEG10) using HepaRG (AID 2283520;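 for AC50: PEG10 transcript by qRT-PCR normalised to ACTB GAPDH and POLR2A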)). Conditions: mRNA level, 48 h; actives raise or lower the signal.
Procedure: LTEA_HepaRG is a cell based, multiplexed-readout assay that uses HepaRG, a human liver cell line, with measurements taken at 48 hours after chemical dosing on a 96-well plate.LTEA_HepaRG_PEG10 is one of 102 assay component(s) measured in the LTEA HepaRG cell culture assay. It is a marker of Cell proliferation, survival, death.Data from the assay component LTEA_HepaRG_PEG10 was analyzed into 1 endpoint. This assay endpoint, LTEA_HepaRG_PEG10, was analyzed with bidirectional fitting relative to DMSO as the negative control and baseline of activity. Using a type of inducible reporter, measures of mRNA induction for gain or loss-of-signal activity can be used to understand regulation of transcription factor activity. To generalize the intended target to other relatable targets, this assay endpoint is annotated to the dna binding intended target family, where the subfamily is xenobiotic metabolism.
A total of 1060 chemcials from the ToxCast library were tested in eight-point concentration-response experiments. Cell culture and cytotoxicity assays were conducted at Thermo Fisher Scientific's Custom Services facility (Madison, WI). A single lot of human HepaRG cells (Thermo Fisher Scientific, Frederick, MD) was used for the cell culture experiments. 96-well format collagen type I coated plates of human HepaRG cells were prepared using established methods. Briefly, cryopreserved HepaRG cells were thawed, plated at a density of approximately 100,000 cells/well in HepaRG Thaw, Plate, and General Purpose media (HPRG770, Thermo Fisher Scientific), and incubated for 48 hours. 0.5% DMSO was selected as vehicle control to balance the requisite need of DMSO in HepaRG cultures to maintain differentiation (for example, baseline metabolism, proportions of hepatocytes vs. cholangiocytes), while enabling further hepatic receptor pathway activation (for example, PXR and CAR) in response to chemical exposure. 48 hours after plating, the culture medium was replaced with HepaRG Serum-Free Incudtion Media. Cells were exposed to each test chemical in duplicate and maintained in CO2 incubators for another 48 hours. Chemical plates were thawed to room temperature and 200x concentrations of treatment groups were prepared. 8-point conentration-reponse curves were made with the highest exposure at 100 uM, followed by half-log dilutions, all in 0.5% DMSO. Each test plate contained variouse controls, induction positive controls (1mM phenobarbital), cytotoxicity positive controls ([…] aflatoxin B1), vehicle controls (0.5% DMSO), and total lysis controls (0.5% DMSO). Cell morphology images were taken using an Essen IncuCyte FLR automated microscope, with six 96-well plates imaged in about 24 minutes. Images were captured and exported and JPEG files. Spent culture media was transfered to black-well plates for the LDH assay, and remaining media was sorted at -80 C for later use. Cells were treated with RLT buffer and frozen until shipped for gene expression analysis. Total RNA was isolated from the cell suspension in 75 uL of Buffer RLT (Qiagen, Germantown, MD 20874) by Quintiles/Expression Analysis (Durham, NC) using a custom isolation procedure. Total RNA from each plate well was transferred to a preamplification plate. Fluidigm's 96.96 Dynamic ArrayTM (Fluidigm, Amsterdam, the Netherlands) technology was used for gene expression analyses by quantitative reverse transcription polymerase chain reaction (qRT-PCR, performed by Quintiles/Expression Analysis, Durham, NC)89. Standard TaqManTM Assays (Applied Biosystems/ThermoFisher Scientific, Foster City, CA) were used to assess the expression of 93 genes selected based on their selectivity and sensitivity to important hepatic receptors known to be modulated by environmental chemicals; importance in human hepatocyte functionality; and hepatotoxicity. […]
For `CCSC(=O)N(CC(C)C)CC(C)C`, the outcome was “inactive”.
For `CCN(CC)C(=O)c1cccc(C)c1`, the outcome was “inactive”.
For `CCC(C)OC(=O)N1CCCCC1CCO` (stereo not given), the outcome was “inactive”.
In the case of `C=CCOC(Cn1ccnc1)c1ccc(Cl)cc1Cl` (stereo not given), the AC50 is reported as 28.4 µM (active).
In the case of `CCN(Cc1c(F)cccc1Cl)c1c([N+](=O)[O-])cc(C(F)(F)F)cc1[N+](=O)[O-]`, the AC50 is reported as 15.2 µM (active).
`CC(C)CCCCCCc1ccc(O)cc1` was tested, and the outcome was “inactive”.
`CCCCCOC(=O)COc1cc(N2C(=O)C3=C(CCCC3)C2=O)c(F)cc1Cl` was tested, and the outcome was “inactive”.
In the case of `COC(=O)c1ccccc1C(=O)O`, the outcome is reported as “inactive”.
In the case of `CCCOC(=O)c1ccc(C(=O)OCCC)nc1`, the outcome is reported as “inactive”.
In the case of `c1ccc(Nc2ccccc2)cc1`, the outcome is reported as “inactive”.
For `COC(=O)CSc1cc(N=c2sc(=O)n3n2CCCC3)c(F)cc1Cl`, the outcome was “inactive”.
With `C[C@]12CC[C@@H]3c4ccc(O)cc4C[C@@H](CCCCCCCCCS(=O)CCCC(F)(F)C(F)(F)F)[C@H]3[C@@H]1CC[C@@H]2O` (stereo not given in full) the AC50 was 5.19 µM (active).
In the case of `C[C@]12C[C@H](O)[C@H]3[C@@H](CCC4=CC(=O)CC[C@@]43C)[C@@H]1CC[C@@H]2C(=O)CO`, the outcome is reported as “inactive”.
For `O=C(O)C1(C(=O)Nc2ccc(Cl)cc2Cl)CC1`, the AC50 was 39.8 µM (active).
For `COc1c(Cl)ccc(Cl)c1C(=O)O`, the outcome was “inactive”.
For `CCNc1nc(N)nc(Cl)n1`, the outcome was “inactive”.
For `Oc1ccc(C(c2ccc(O)cc2)C(Cl)(Cl)Cl)cc1`, the AC50 was 74.8 µM (active).
In the case of `S=C(S)NCCNC(=S)S.[Mn+2].[S-]C([S-])=NCCN=C([S-])[S-].[Zn+2]`, the AC50 is reported as 110 nM (active) and 262 nM (active) and 190 nM (active).
`O=C(Nc1ccc([N+](=O)[O-])cc1Cl)c1cc(Cl)ccc1O` was tested, and the AC50 was 1.99 µM (active).
In the case of `CSC(=O)c1cccc2nnsc12`, the outcome is reported as “inactive”.
`N#CSCSc1nc2ccccc2s1` was tested, and the AC50 was 50 µM (active).
For `CC(=O)[C@H]1CC[C@H]2[C@@H]3CCC4=CC(=O)CC[C@]4(C)[C@H]3CC[C@]12C`, the AC50 was 7.52 µM (active).
With `OB(O)O` the outcome was “inactive”.
In the case of `N[C@@H](Cc1cc(I)c(Oc2ccc(O)c(I)c2)c(I)c1)C(=O)O`, the AC50 is reported as 8.92 µM (active).
In the case of `CCOC(=O)c1ccc(O)cc1`, the outcome is reported as “inactive”.
With `Cc1nn(C)c(Oc2ccccc2)c1C=NOCc1ccc(C(=O)OC(C)(C)C)cc1` the AC50 was 1.15 µM (active).
For `CCCCC(CC)COC(=O)c1ccccc1C(=O)O` (stereo not given), the outcome was “inactive”.
With `CCCCCCC(C)OC(=O)COc1nc(F)c(Cl)c(N)c1Cl` (stereo not given) the outcome was “inactive”.
In the case of `CCOC(=O)COc1cc(-n2ncc(C(F)(F)F)c(C)c2=O)c(F)cc1Cl`, the outcome is reported as “inactive”.
`O=C(c1ccccc1)C1CCCCC1` was tested, and the outcome was “inactive”.
With `CCCCC(CC)CN1C(=O)C2C3C=CC(C3)C2C1=O` (stereo not given) the AC50 was 1.98 µM (active).
For `c1ccc2[nH]c(-c3cscn3)nc2c1`, the AC50 was 26.6 µM (active).
`CC(=O)S[C@@H]1CC2=CC(=O)CC[C@]2(C)[C@H]2CC[C@@]3(C)[C@@H](CC[C@@]34CCC(=O)O4)[C@H]12` was tested, and the outcome was “inactive”.
`CC(C)(C)[C@@H](O)[C@@H](Cc1ccc(Cl)cc1)n1cncn1` was tested, and the outcome was “inactive”.
`S=C([S-])NCCNC(=S)[S-].[Mn+2]` was tested, and the AC50 was 0.302 µM (active).
`CN(C)C(=O)Nc1ccc(Cl)c(Cl)c1` was tested, and the AC50 was 63.8 µM (active).
With `CC(C)(c1ccc(O)cc1)c1ccc(O)cc1` the outcome was “inactive”.
For `CCCN(CCC)c1c([N+](=O)[O-])cc(C(F)(F)F)c(N)c1[N+](=O)[O-]`, the AC50 was 17.4 µM (active).
With `COC(=O)c1ccc(I)cc1S(=O)(=O)NC(=O)Nc1nc(C)nc(OC)n1` the outcome was “inactive”.
With `CCCN(CCC)C(=O)SCC` the outcome was “inactive”.
